Holding throughout (set-up): species or system human, MV4-11 + K-562 + COLO205 + SK-N-BE2 + OVCAR-8
In one assay the test system is CAMK2B. To be noted: read-out: apparent Kd; compound concentrations: 100 nM and 1000 nM (sheet 'Samples'), CATDS: 1; n = 1.
The test system of another assay is BMPR2. Particulars: read-out: apparent Kd, n = 1.
In another assay the test system is CDC7. To be noted: read-out: apparent Kd; compound concentrations: 100 nM and 1000 nM (sheet 'Samples'), CATDS: 7.2811960251287902E-2; n = 1.
Another assay concerns CLK1. To be noted: read-out: apparent Kd; compound concentrations: 100 nM and 1000 nM (sheet 'Samples'), CATDS: 6.6251473023667004E-2; n = 1.
Another assay concerns CLK4. To be noted: read-out: apparent Kd, n = 1.
Another assay concerns CSNK2A1;CSNK2A3. To be noted: read-out: apparent Kd; compound concentrations: 100 nM and 1000 nM (sheet 'Samples'), CATDS: 8.9230390485803696E-2; n = 1.
Another assay deals with CSNK2A2. To be noted: read-out: apparent Kd; compound concentrations: 100 nM and 1000 nM (sheet 'Samples'), CATDS: 7.4198005881570203E-2; n = 1.
In another assay the test system is GAK. To be noted: read-out: apparent Kd, compound concentrations: 100 nM and 1000 nM (sheet 'Samples'), n = 1.
Another assay has as its system JAK1. Particulars: read-out: apparent Kd; compound concentrations: 100 nM and 1000 nM (sheet 'Samples'), CATDS: 8.5496102279709801E-2; n = 1.
For the next assay, the system named is PI4KB. Particulars: read-out: apparent Kd; compound concentrations: 100 nM and 1000 nM (sheet 'Samples'), CATDS: 0.18235028668709399; n = 1.
The next assay has as its system PIK3C2B. Particulars: read-out: apparent Kd; compound concentrations: 100 nM and 1000 nM (sheet 'Samples'), CATDS: 7.7184460843741698E-2; n = 1.
The next assay has as its system RIOK2. Particulars: read-out: apparent Kd; compound concentrations: 100 nM and 1000 nM (sheet 'Samples'), CATDS: 5.9872886906535798E-2; n = 1.
The next assay deals with TNIK. Particulars: read-out: apparent Kd; compound concentrations: 100 nM and 1000 nM (sheet 'Samples'), CATDS: 7.3078421719639103E-2; n = 1.
A further assay relates to CDC42. Particulars: read-out: apparent Kd; compound concentrations:100 nM and 1000 nM (sheet 'Samples'); n = 1.
A further assay deals with BUB1. To be noted: read-out: apparent Kd; compound concentrations: 100 nM and 1000 nM (sheet 'Samples'), CATDS: 0.17934012366879401; n = 1.
The test system of another assay is CIT. Particulars: read-out: apparent Kd; compound concentrations: 100 nM and 1000 nM (sheet 'Samples'), CATDS: 0.144210490801775; n = 1.
The next assay relates to CSNK1D. To be noted: read-out: apparent Kd; compound concentrations: 100 nM and 1000 nM (sheet 'Samples'), CATDS: 0.10890792541592099; n = 1.
A further assay concerns MAPK10. To be noted: read-out: apparent Kd; compound concentrations: 100 nM and 1000 nM (sheet 'Samples'), CATDS: 0.135593379838652; n = 1.
For a further assay, the system named is MAPK14. To be noted: read-out: apparent Kd; compound concentrations: 100 nM and 1000 nM (sheet 'Samples'), CATDS: 0.115463865520786; n = 1.
A further assay concerns MAPK9. To be noted: read-out: apparent Kd; compound concentrations: 100 nM and 1000 nM (sheet 'Samples'), CATDS: 0.122740421728674; n = 1.
The subject of another assay is MAPKAPK2. Particulars: read-out: apparent Kd; compound concentrations: 100 nM and 1000 nM (sheet 'Samples'), CATDS: 0.10049167184689101; n = 1.
The mark [1] stands for this setting: compound concentrations:100 nM and 1000 nM (sheet 'Samples').

This is an account of results in publication PMC11062922 (Nature Chemical Biology, 2023).

Read-outs that look alike come from different tables or passages of the source.

Take `Cc1ccc2c(-c3ccnc(Nc4ccc5c(c4)OCCO5)n3)c(-c3ccc(C(F)(F)F)cc3)nn2n1` [GW832467X]: the potency estimated from few doses in the assay on CAMK2B is 475 nM.

As to `COC(=O)c1ccc2c(c1)C(=Cc1cc(Br)c(O)c(Br)c1)C(=O)N2` [GW405841X], the potency estimated from few doses was 1220 nM with BMPR2 (compound concentrations: 100 nM and 1000 nM (sheet 'Samples'), CATDS: 6.92108143191002E-2); 1070 nM in the assay on CDC7; 1380 nM in the assay on CLK1; 668 nM in the assay on CLK4 (compound concentrations: 100 nM and 1000 nM (sheet 'Samples'), CATDS: 8.9206642022587504E-2); 667 nM with CSNK2A1;CSNK2A3; 1020 nM in the assay on CSNK2A2. For the same compound, the potency estimated from few doses was 138 nM with GAK (CATDS: 0.232195819387676); 731 nM in the assay with JAK1; 194 nM in the assay on PI4KB; 924 nM in the assay on PIK3C2B; 1910 nM in the assay on RIOK2; 1060 nM with TNIK.

In the case of `O=C1Nc2ccc(C(=O)c3ccco3)cc2C1=Cc1cc(Cl)c(O)c(Cl)c1` [GW406108X], the potency estimated from few doses was 15.8 nM with BMPR2 (setting [1]), 93.8 nM in the assay with CDC42 and 85.5 nM with CLK4 (setting [1]).

Take `Fc1ccc(-c2nn3c(OCC(F)(F)F)cccc3c2-c2ccncc2)cc1` [GW514784X]: the potency estimated from few doses is 448 nM in the assay on BUB1; 646 nM in the assay with CIT; 1160 nM in the assay with CSNK1D; 890 nM with GAK (CATDS: 0.122345585139645); 725 nM in the assay with MAPK10; 1010 nM in the assay with MAPK14. Further, the potency estimated from few doses is 884 nM with MAPK9 and 1420 nM in the assay with MAPKAPK2.
